Results as given in the supplement of paper PMC11555231.

B1: PADI4_3_K10P K10P (peptide)
chain: YRDHHYRHPPYCG
B2: PADI4_3_R2V R2V (peptide)
chain: YVDHHYRHPKYCG
B3: PADI4_3_H5P H5P (peptide)
chain: YRDHPYRHPKYCG
B4: PADI4_3_D3V D3V (peptide)
chain: YRVHHYRHPKYCG
B5: PADI4_3_Y11Y Y11Y (peptide)
chain: YRDHHYRHPKYCG
B6: PADI4_3_R2P R2P (peptide)
chain: YPDHHYRHPKYCG
B7: PADI4_3_D3P D3P (peptide)
chain: YRPHHYRHPKYCG
B8: PADI4_3_K10H K10H (peptide)
chain: YRDHHYRHPHYCG
B9: PADI4_3_K10Y K10Y (peptide)
chain: YRDHHYRHPYYCG
B10: PADI4_3_H4W H4W (peptide)
chain: YRDWHYRHPKYCG
B11: PADI4_3_K10V K10V (peptide)
chain: YRDHHYRHPVYCG
B12: PADI4_3_R2H R2H (peptide)
chain: YHDHHYRHPKYCG
B13: PADI4_3_H8F H8F (peptide)
chain: YRDHHYRFPKYCG
B14: PADI4_3_Y6F Y6F (peptide)
chain: YRDHHFRHPKYCG
B15: PADI4_3_P9H P9H (peptide)
chain: YRDHHYRHHKYCG
B16: PADI4_3_Y6V Y6V (peptide)
chain: YRDHHVRHPKYCG
B17: PADI4_3_Y11F Y11F (peptide)
chain: YRDHHYRHPKFCG
B18: PADI4_3_H4P H4P (peptide)
chain: YRDPHYRHPKYCG
B19: PADI4_3_Y11H Y11H (peptide)
chain: YRDHHYRHPKHCG
B20: PADI4_3_D3W D3W (peptide)
chain: YRWHHYRHPKYCG
B21: PADI4_3_P9P P9P (peptide)
chain: YRDHHYRHPKYCG
B22: PADI4_3_P9F P9F (peptide)
chain: YRDHHYRHFKYCG
B23: PADI4_3_R2Y R2Y (peptide)
chain: YYDHHYRHPKYCG
B24: PADI4_3_H5H H5H (peptide)
chain: YRDHHYRHPKYCG
B25: PADI4_3_H8Y H8Y (peptide)
chain: YRDHHYRYPKYCG
B26: PADI4_3_P9Y P9Y (peptide)
chain: YRDHHYRHYKYCG
B27: PADI4_3_P9W P9W (peptide)
chain: YRDHHYRHWKYCG
B28: PADI4_3_Y11W Y11W (peptide)
chain: YRDHHYRHPKWCG
B29: PADI4_3_H4L H4L (peptide)
chain: YRDLHYRHPKYCG
B30: PADI4_3_R7W R7W (peptide)
chain: YRDHHYWHPKYCG
B31: PADI4_3_H8H H8H (peptide)
chain: YRDHHYRHPKYCG
B32: PADI4_3_R7Y R7Y (peptide)
chain: YRDHHYYHPKYCG
B33: PADI4_3_Y6Y Y6Y (peptide)
chain: YRDHHYRHPKYCG
B34: PADI4_3_R7F R7F (peptide)
chain: YRDHHYFHPKYCG
B35: PADI4_3_R2F R2F (peptide)
chain: YFDHHYRHPKYCG
B36: PADI4_3_Y6P Y6P (peptide)
chain: YRDHHPRHPKYCG
B37: PADI4_3_H5V H5V (peptide)
chain: YRDHVYRHPKYCG
B38: PADI4_3_R7H R7H (peptide)
chain: YRDHHYHHPKYCG
B39: PADI4_3_R2W R2W (peptide)
chain: YWDHHYRHPKYCG
B40: PADI4_3_H8V H8V (peptide)
chain: YRDHHYRVPKYCG
B41: PADI4_3_D3Y D3Y (peptide)
chain: YRYHHYRHPKYCG
B42: PADI4_3_Y11P Y11P (peptide)
chain: YRDHHYRHPKPCG
B43: PADI4_3_P9V P9V (peptide)
chain: YRDHHYRHVKYCG
B44: PADI4_3_H5W H5W (peptide)
chain: YRDHWYRHPKYCG
B45: PADI4_3_H8W H8W (peptide)
chain: YRDHHYRWPKYCG
B46: PADI4_3_Y6H Y6H (peptide)
chain: YRDHHHRHPKYCG
B47: PADI4_3_K10F K10F (peptide)
chain: YRDHHYRHPFYCG
B48: PADI4_3_Y6W Y6W (peptide)
chain: YRDHHWRHPKYCG
B49: PADI4_3_H4V H4V (peptide)
chain: YRDVHYRHPKYCG
B50: PADI4_3_D3F D3F (peptide)
chain: YRFHHYRHPKYCG
B51: PADI4_3_H4Y H4Y (peptide)
chain: YRDYHYRHPKYCG
B52: PADI4_3_H5Y H5Y (peptide)
chain: YRDHYYRHPKYCG
B53: PADI4_3_H8P H8P (peptide)
chain: YRDHHYRPPKYCG
B54: PADI4_3_R7V R7V (peptide)
chain: YRDHHYVHPKYCG
B55: PADI4_3_K10W K10W (peptide)
chain: YRDHHYRHPWYCG
B56: PADI4_3_Y11V Y11V (peptide)
chain: YRDHHYRHPKVCG
B57: PADI4_3_H4F H4F (peptide)
chain: YRDFHYRHPKYCG
B58: PADI4_3_H5F H5F (peptide)
chain: YRDHFYRHPKYCG
B59: PADI4_3_R7P R7P (peptide)
chain: YRDHHYPHPKYCG

What follows are binders tested against PADI4, Q9UM07 (assay: log2 enrichment score relative to parent PADI4_3 peptide (binding to PADI4); higher = tighter binding than parent). Settings: CaCl2: 10 mM.
Sequence of PADI4, Q9UM07 (Q9UM07 whole entry): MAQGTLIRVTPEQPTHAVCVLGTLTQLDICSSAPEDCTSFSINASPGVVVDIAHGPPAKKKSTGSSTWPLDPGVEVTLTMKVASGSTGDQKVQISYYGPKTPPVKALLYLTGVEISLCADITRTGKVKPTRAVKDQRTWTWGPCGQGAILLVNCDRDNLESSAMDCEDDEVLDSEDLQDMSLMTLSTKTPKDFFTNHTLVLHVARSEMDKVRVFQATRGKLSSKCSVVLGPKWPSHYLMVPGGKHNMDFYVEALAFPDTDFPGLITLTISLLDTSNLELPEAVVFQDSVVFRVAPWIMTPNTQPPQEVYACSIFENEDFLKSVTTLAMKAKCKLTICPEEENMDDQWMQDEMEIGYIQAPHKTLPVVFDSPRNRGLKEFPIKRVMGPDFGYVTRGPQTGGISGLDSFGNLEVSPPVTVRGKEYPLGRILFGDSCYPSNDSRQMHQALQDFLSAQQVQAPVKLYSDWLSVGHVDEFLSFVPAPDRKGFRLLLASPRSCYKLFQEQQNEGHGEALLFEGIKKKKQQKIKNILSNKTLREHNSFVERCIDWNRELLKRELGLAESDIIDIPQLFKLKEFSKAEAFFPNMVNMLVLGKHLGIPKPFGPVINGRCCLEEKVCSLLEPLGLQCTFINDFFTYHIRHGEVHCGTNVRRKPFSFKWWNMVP
Description: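 Deep mutational scan of the cyclic peptide PADI4_3 (ClAc-D-Tyr1 initiator, thioether-cyclised to Cys12, C-terminal Gly plus HA tag, mRNA-displayed). Positions 2-11 were each randomised by NNK codons; Met was reprogrammed as N-methyl-alanine (MeA). One round of equilibrium panning against bead-immobilised human PADI4 (100 nM, 10 mM CaCl2, RT). Log2 enrichment (bound/input frequency) relative to the parent sequence (0 = parent), mean of three independent selections.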
B1 was tested, and the log2 enrichment score was -3.67.
With B2 the log2 enrichment score was -1.2.
In the case of B3, the log2 enrichment score is reported as -3.95.
B4 was tested, and the log2 enrichment score was -3.7.
B5 gave a log2 enrichment score of 0.
B6 was tested, and the log2 enrichment score was -2.67.
With B7 the log2 enrichment score was -2.96.
B8 showed a log2 enrichment score of -1.
Binder B9 has a log2 enrichment score of -0.51.
Work on B10 yielded a log2 enrichment score of -3.44.
With B11 the log2 enrichment score was 2.58.
B12 was tested, and the log2 enrichment score was -2.21.
With B13 the log2 enrichment score was -3.69.
B14 showed a log2 enrichment score of -0.749.
With B15 the log2 enrichment score was -2.06.
B16 was tested, and the log2 enrichment score was -2.3.
B17 showed a log2 enrichment score of -2.66.
Binder B18 has a log2 enrichment score of -2.66.
B19 gave a log2 enrichment score of -2.81.
B20 showed a log2 enrichment score of -3.57.
Work on B21 yielded a log2 enrichment score of 0.
B22 gave a log2 enrichment score of -2.05.
Binder B23 has a log2 enrichment score of -2.62.
B24 gave a log2 enrichment score of 0.
For B25, the log2 enrichment score was -3.56.
B26 gave a log2 enrichment score of -2.
B27 gave a log2 enrichment score of -2.
In the case of B28, the log2 enrichment score is reported as -2.51.
B29 showed a log2 enrichment score of -1.52.
B30 showed a log2 enrichment score of 1.07.
For B31, the log2 enrichment score was 0.
B32 showed a log2 enrichment score of -0.78.
Binder B33 has a log2 enrichment score of 0.
B34 was tested, and the log2 enrichment score was -0.962.
In the case of B35, the log2 enrichment score is reported as -2.57.
B36 gave a log2 enrichment score of -2.49.
B37 showed a log2 enrichment score of -3.
In the case of B38, the log2 enrichment score is reported as -1.29.
In the case of B39, the log2 enrichment score is reported as -2.67.
With B40 the log2 enrichment score was -3.3.
Work on B41 yielded a log2 enrichment score of -3.73.
For B42, the log2 enrichment score was -4.34.
For B43, the log2 enrichment score was -1.8.
In the case of B44, the log2 enrichment score is reported as -4.12.
In the case of B45, the log2 enrichment score is reported as -3.81.
B46 showed a log2 enrichment score of 0.321.
For B47, the log2 enrichment score was -0.468.
Binder B48 has a log2 enrichment score of -2.2.
B49 showed a log2 enrichment score of -2.6.
Work on B50 yielded a log2 enrichment score of -4.36.
In the case of B51, the log2 enrichment score is reported as -3.97.
B52 showed a log2 enrichment score of -4.14.
In the case of B53, the log2 enrichment score is reported as -4.28.
For B54, the log2 enrichment score was -1.6.
B55 showed a log2 enrichment score of -0.93.
Binder B56 has a log2 enrichment score of -4.2.
B57 showed a log2 enrichment score of -3.79.
In the case of B58, the log2 enrichment score is reported as -4.31.
Work on B59 yielded a log2 enrichment score of -4.46.
